Screens: PubChem BioAssay, National Center for Advancing Translational Sciences (NCATS)
The full list was thinned out, with hits kept by preference.
IL1B secr inh: qHTS for Inhibitors of Inflammasome Signaling: IL-1-beta AlphaLISA Primary Screen | activity change, % at 57.5 µM | 360,000 compounds, 4.7% hits | THP-1 LPS/ATP IL-1B secretion, AlphaLISA, 16 h; stronger effect = lower value; in the data active means activity change below about -50%; inconclusive means mostly about -30% to -49%
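THP-1 cells pretreated 1 hr with compounds (up to 57.5 uM final), then stimulated with LPS (250 ng/mL final) plus ATP (1.25 mM final); secreted IL-1B measured by AlphaLISA after 16 hr, decreased signal indicating inhibition.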
ALOX12 inh: Primary qHTS assay for inhibitors of human arachidonate 12S-lipoxygenase (ALOX12): Round 2; AID 1671190, 2021; 580,000 compounds, 1.1% hits; purified 12hLO, xylenol orange hydroperoxide absorbance; Potency, µM (titrated, usually from 108 µM), most hits filed as inhibitors; Polyunsaturated fatty acid lipoxygenase ALOX12 (Homo sapiens), P18054
Target sequence (P18054 whole entry, looked up): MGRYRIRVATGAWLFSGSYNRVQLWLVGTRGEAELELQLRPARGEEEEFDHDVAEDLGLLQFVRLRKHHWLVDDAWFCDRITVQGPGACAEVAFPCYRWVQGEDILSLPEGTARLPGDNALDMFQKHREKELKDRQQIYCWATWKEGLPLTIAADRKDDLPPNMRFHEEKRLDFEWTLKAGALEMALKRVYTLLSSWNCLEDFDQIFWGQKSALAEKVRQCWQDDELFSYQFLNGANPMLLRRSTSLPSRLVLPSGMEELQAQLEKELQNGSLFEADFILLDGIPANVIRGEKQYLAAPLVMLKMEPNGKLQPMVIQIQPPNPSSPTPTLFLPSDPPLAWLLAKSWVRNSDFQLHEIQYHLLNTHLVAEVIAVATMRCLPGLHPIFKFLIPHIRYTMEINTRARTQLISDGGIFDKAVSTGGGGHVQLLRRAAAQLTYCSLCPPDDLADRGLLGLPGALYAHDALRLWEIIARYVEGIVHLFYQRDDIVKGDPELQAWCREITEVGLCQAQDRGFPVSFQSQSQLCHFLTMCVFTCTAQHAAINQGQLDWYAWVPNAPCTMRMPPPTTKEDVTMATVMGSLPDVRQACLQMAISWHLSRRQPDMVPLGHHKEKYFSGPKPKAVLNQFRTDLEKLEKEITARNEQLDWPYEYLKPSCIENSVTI
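Hydroperoxide product was detected by ferrous iron/xylenol orange as the 573 to 405 nm absorbance ratio. Arachidonic acid at 40 uM (final) was turned over for 30 min at room temperature by 150 nM human 12hLO, pH 7.0 Hepes buffer, after 15 min compound preincubation.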
TDP1 cell CPT: qHTS for Inhibitors of human tyrosyl-DNA phosphodiesterase 1 (TDP1): qHTS in cells in presence of CPT; chicken DT40 Tdp1-/-;hTDP1 cells + 20 nM CPT, ATP luminescence, 48 h; Potency, µM (series often up to 46.2 µM), hits mostly inhibitors; 420,000 compounds, 12% hits; further: nearly all actives have a fitted effect of over 55% in size
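Cell growth measured by CellTiter-Glo luminescence after a minimum 48 h, 37 C compound exposure with 20 nM CPT in Tdp1-knockout DT40 cells stably expressing hTDP1, seeded 400/well; qHTS titration format.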
TDP1 cell noCPT: qHTS for Inhibitors of human tyrosyl-DNA phosphodiesterase 1 (TDP1): qHTS in cells in absence of CPT. DT40 Tdp1-/- hTDP1 cells, no CPT, ATP luminescence, 48 h. AID 686978, 2013. 420,000 compounds, 15% hits. Potency, µM (series often up to 46.2 µM), usual class: inhibitors; further: nearly all actives have a fitted effect of over 55% in size
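Luminescent ATP content (CellTiter-Glo) served as the growth readout. Knockout chicken DT40 cells expressing human TDP1 were exposed to compounds without camptothecin for a minimum 48 hr at 37 °C.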
HT1080-NT tox: qHTS for induction of synthetic lethality in tumor cells producing 2HG: qHTS for the HT-1080-NT fibrosarcoma cell line | HT-1080-NT fibrosarcoma viability, CellTiter-Glo ATP luminescence, 48 h | Potency, µM (titrated, usually from 46.1 µM), most hits filed as cytotoxic | 360,000 compounds, 1.6% hits | AID 686970, 2013;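 further: NT is the 2HG producing partner of a matched IDH1 knockdown line; nearly all actives have a fitted effect of over 55% in size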
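Toxicity toward the 2HG-producing NT line was scored as %Activity, normalised to DMSO and no-cell wells, from CellTiter-Glo luminescence after 48 hours' treatment.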
HT1080 IDH1KD tx: qHTS for induction of synthetic lethality in tumor cells producing 2HG: qHTS for the HT-1080-IDH1KD cell line; Potency, µM (doses to about 46.1 µM), hits mostly cytotoxic; 360,000 compounds, 2% hits; AID 686971, 2013; HT-1080 IDH1 knockdown viability, ATP luminescence, 48 h
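In this qHTS, HT-1080 cells depleted of IDH1 are exposed for 48 h at 37 °C to compound titrations. Toxicity is scored from CellTiter-Glo luminescence, with DMSO as full viability and medium alone as none.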
Of the large screens only hits and unclear results are named; the others gave an inactive call; ! = repeats disagree. Unless noted, the call rests on the fitted dose curve; in most records, active means well fitted curve in the direction sought with a large enough effect; inconclusive means small, poorly fitted or top-dose-only effect, or another doubt; inactive means no such curve, though single readings can be large; an effect the other way counts as inactive or inconclusive.

O=C1CC(c2ccccc2)N(C(=O)CNC(=O)c2ccoc2)CCCCCN1 (stereo not given)	none (no result: IL1B secr inh, TDP1 cell CPT, TDP1 cell noCPT, HT1080-NT tox, HT1080 IDH1KD tx)
O=C(O)CSc1c2c(nc3cc(C(=O)Nc4cccc(C(F)(F)F)c4)ccc13)CCC2	ALOX12 inh 45µM
Cc1ccc2[nH]c(=O)c(CN(Cc3ccccc3)C(=S)NCCCN(C)C)cc2c1	IL1B secr inh -87.4, ALOX12 inh inconclusive, TDP1 cell CPT inconclusive, TDP1 cell noCPT inconclusive, HT1080-NT tox 18.4µM, HT1080 IDH1KD tx 16.4µM
CCOC(=O)c1c(-c2ccccc2)csc1NC(=O)c1ccc(S(=O)(=O)N2CCOCC2)cc1	TDP1 cell CPT 5.8µM, TDP1 cell noCPT 10µM
Cc1ccc(Nc2nc(N)nc(CCl)n2)c(C)c1	IL1B secr inh -89, TDP1 cell CPT 6.5µM, TDP1 cell noCPT 10µM, HT1080-NT tox 5.8µM, HT1080 IDH1KD tx inconclusive
CCCCn1cnc2c(=O)[nH]c(N)nc21	none (no result: IL1B secr inh, ALOX12 inh, HT1080-NT tox, HT1080 IDH1KD tx)
Cc1cccc(Nc2nc(N)nc(CCl)n2)c1	IL1B secr inh -106, TDP1 cell CPT 13µM, TDP1 cell noCPT 21µM, HT1080-NT tox 3.7µM, HT1080 IDH1KD tx inconclusive
COc1ccc2c(C)c(CC(=O)NCc3ccccc3OC)c(=O)oc2c1	none (no result: IL1B secr inh, TDP1 cell CPT, TDP1 cell noCPT, HT1080-NT tox, HT1080 IDH1KD tx)
CC(CNC(=O)Cn1c(-c2cccs2)cc2ccccc21)c1ccccc1 (stereo not given)	TDP1 cell CPT 21µM, TDP1 cell noCPT inconclusive (no result: IL1B secr inh, HT1080-NT tox, HT1080 IDH1KD tx)
CN(Cc1ccccc1)C(=O)c1cc(=O)c2ccccc2o1	none (no result: IL1B secr inh, TDP1 cell CPT, TDP1 cell noCPT, HT1080-NT tox, HT1080 IDH1KD tx)
O=C(CCSc1ccc(Br)cc1)Nc1cccnc1	TDP1 cell noCPT 23.1µM
O=C(Nc1cccc(OC(F)(F)F)c1)C1Cc2c(-c3ccc4c(c3)OCO4)ccnc2O1 (stereo not given)	TDP1 cell CPT 16.4µM, TDP1 cell noCPT 20.6µM, HT1080-NT tox inconclusive, HT1080 IDH1KD tx 23.1µM
O=C(COc1ccc(Cl)cc1)NC1CCc2n[nH]c(=O)n2CC1 (stereo not given)	none (no result: IL1B secr inh, TDP1 cell CPT, TDP1 cell noCPT, HT1080-NT tox, HT1080 IDH1KD tx)
N#Cc1ccc(CCC(=O)NCCc2ccccn2)cc1	none (no result: IL1B secr inh, TDP1 cell CPT, TDP1 cell noCPT, HT1080-NT tox, HT1080 IDH1KD tx)
Cc1cnc(C)c(-c2cccc3c2OC(CNC(=O)C[C@@H]2C[C@@H](C)NC(=S)N2)C3)n1 (stereo not given in full)	none (no result: IL1B secr inh, HT1080-NT tox, HT1080 IDH1KD tx)
O=C(Cn1c(-c2cscn2)nc2ccccc21)Nc1ccccc1N1CCCC1=O	none (no result: IL1B secr inh, TDP1 cell CPT, TDP1 cell noCPT, HT1080-NT tox, HT1080 IDH1KD tx)
Cc1ccc(SCC(=O)N(C)CC(=O)Nc2cccc(F)c2)c(C)c1	IL1B secr inh -53, ALOX12 inh inconclusive, TDP1 cell noCPT inconclusive
S=C(Nc1ccccc1Cl)N(Cc1ccccc1)Cc1ccccn1	IL1B secr inh -52, TDP1 cell CPT inconclusive, TDP1 cell noCPT inconclusive
O=C(NCC1CCN(CC(F)(F)F)C1)c1ccc2ccccc2c1 (stereo not given)	none (no result: IL1B secr inh, TDP1 cell CPT, TDP1 cell noCPT, HT1080-NT tox, HT1080 IDH1KD tx)
CC1(c2ccc3ccccc3c2)NC(=O)N(CC(=O)N2CCN(Cc3ccccc3)CC2)C1=O (stereo not given)	IL1B secr inh inconclusive, TDP1 cell CPT 8.2µM, TDP1 cell noCPT 4.61µM, HT1080-NT tox 5.8µM (no result: ALOX12 inh)
COc1ccccc1CNc1nc(NCc2ccc(C)cc2C)c2sccc2n1	IL1B secr inh -79.6, TDP1 cell CPT 4.61µM, TDP1 cell noCPT 9.2µM, HT1080-NT tox inconclusive, HT1080 IDH1KD tx inconclusive (no result: ALOX12 inh)
O=C(NC(c1ccccc1)c1ccccn1)C1CCN(CC(F)(F)F)CC1 (stereo not given)	none (no result: IL1B secr inh, TDP1 cell CPT, TDP1 cell noCPT, HT1080-NT tox, HT1080 IDH1KD tx)
COc1ccc(-c2noc(CCCC(=O)NC3CCCCC3)n2)cc1	TDP1 cell CPT 21µM, TDP1 cell noCPT 23µM, HT1080 IDH1KD tx inconclusive
CC(C)NC(=S)NNc1nc2ccccc2s1	ALOX12 inh inconclusive, TDP1 cell CPT 1.5µM, TDP1 cell noCPT 2.9µM
COc1ccc(/C=C/C(=O)ONC2=NCCCCC2)cc1OC	TDP1 cell CPT 23µM, TDP1 cell noCPT inconclusive, HT1080 IDH1KD tx inconclusive
Nc1ccc(/C=C/c2ccc3cccnc3c2)cc1	TDP1 cell CPT inconclusive, TDP1 cell noCPT 15.8µM (no result: IL1B secr inh, ALOX12 inh, HT1080-NT tox, HT1080 IDH1KD tx)
COC(=O)C1=C(c2ccccc2)c2ccccc2S(=O)(=O)N1CC(=O)Nc1ccc(C)c(F)c1	none (no result: IL1B secr inh, TDP1 cell CPT, TDP1 cell noCPT, HT1080-NT tox, HT1080 IDH1KD tx)
CC1=C(C(=O)OCc2ccccc2)C(c2cccnc2)n2ncnc2N1 (stereo not given)	TDP1 cell CPT 18.4µM, TDP1 cell noCPT 14.6µM
Cc1ccc(C)c2sc(N3CCN(C(=O)C(C)(C)C)CC3)nc12	TDP1 cell CPT inconclusive, TDP1 cell noCPT inconclusive (no result: IL1B secr inh, HT1080-NT tox, HT1080 IDH1KD tx)
